The record followed here is PubChem BioAssay (EPA / NIEHS).

Activity calls are given as the source filed them. Rule for the calls: active = hit-call score of the fitted dose curve at least 0.9, where 1 is the maximum; inactive = score below 0.9.

Read-out in this experiment: Transforming growth factor beta 1 (TGFb1), TGFB1 (gene 7040)
The experiment in a line: BSK_BE3C_TGFb1: BioMAP Diversity Plus: BE3C Assay for Transforming growth factor beta 1 (TGFb1) Biomarker Activity (AID 2283036). To be noted: primary human bronchial epithelial cells; actives raise or lower the signal. As to the method: BSK_BE3C is a cell-based, multiplexed-readout assay that uses bronchial epithelial cell, a human lung primary cell, with measurements taken at 24 hours after chemical dosing in a 96-well plate.BSK_BE3C_TGFb1 is an assay component measured in the BSK_BE3C assay. It measures TGF-b1 antibody related to regulation of gene expression using ELISA technology.Data from the assay component BSK_BE3C_TGFb1 was analyzed into 1 assay endpoint. This assay endpoint, BSK_BE3C_TGFb1, was analyzed with bidirectional fitting relative to DMSO as the negative control and baseline of activity. Using a type of binding reporter, gain or loss-of-signal activity can be used to understand changes in the signaling as they relate to the gene TGFB1. Furthermore, this assay endpoint can be referred to as a primary readout, because this assay has produced multiple assay endpoints where this one serves a signaling function. To generalize the intended target to other relatable targets, this assay endpoint is annotated to the growth factor intended target family, where the subfamily is transforming growth factor beta.
The levels of cell surface (or secreted, indicated by the prefix "s") biomarker endpoints were measured by ELISA. Overt cytotoxicity to cells in confluent adherent cultures (all systems other than the BT system) was assessed by measuring total protein levels using sulforhodamine B (SRB) staining in parallel cultures at the time of biomarker measurements, indicated as SRB endpoints. For proliferation assays for adherent cell types, individual cell types are cultured at sub-confluence and relative cell numbers quantified by SRB staining at time points optimized for each system (48 h: 3C and CASM3C systems; 72 h: BT and HDF3CGF systems; 96 h: SAg system). SRB was performed by staining cells with 0.1% SRB after fixation with 10% TCA and reading wells at 560 nm.Viability and proliferation of PBMC (T cells) was quantified by Alamar Blue reduction for the SAg and BT systems. For PBMC viability (referred to as PBMC Cytotoxicity within the assay endpoint names), cells were plated (75,000/well in a 96-well plate) and then chemical samples added for 1 h before addition of activators, SEB and TSST-1 (20 ng/mL final concentration each). Cells were incubated for 90 h. Then, Alamar Blue (20 uL/well) (Invitrogen, Cat DAL1100) was added for 6 h, and the plates were read with a fluorescence microplate reader at 546/580 nm (excitation/emission). For PBMC proliferation, cells were plated and activated as above but incubated for only 16 h prior to addition of Alamar Blue. Plates were read after 6 h.
With `COCC(C)N(C(=O)CCl)c1c(C)csc1C` (stereo not given), the outcome was inactive. The same measure, in the same setting: the same measure for `CNC(=O)Oc1cccc2ccccc12`: “inactive”. Same read-out and setting: next, `CC(C)Nc1nc(Cl)nc(NC(C)C)n1`: “inactive”; `CN=C=S`: “inactive”. In the case of `O=C(O)c1c(Cl)ccc2cc(Cl)cnc12`, the result was inactive. Still for that read-out and setting: the same measure for `CS(=O)(=O)c1cc(C(F)(F)F)ccc1C(=O)c1cnoc1C1CC1`: “inactive”; for `CC(C)NC(=O)N1CC(=O)N(c2cc(Cl)cc(Cl)c2)C1=O`: “inactive”.

`CC1(C)C(C=C(Cl)Cl)C1C(=O)OC(C#N)c1cccc(Oc2ccccc2)c1` (stereo not given): the result was inactive. `N#Cc1c[nH]cc1-c1cccc2c1OC(F)(F)O2`: the outcome was inactive. On the same count and under the same terms, next, `CC1(C)C(C(=O)OC(C#N)c2cccc(Oc3ccccc3)c2)C1(C)C` (stereo not given): “inactive”; `CCNC(=O)NC(=O)C(C#N)=NOC`: “inactive”; `N#Cc1c(Cl)cccc1Cl`: “inactive”. Regarding `CCN(CC)c1nc(C)cc(OP(=S)(OC)OC)n1`, the result was inactive. For `O=c1n(Cl)c(=O)n(Cl)c(=O)n1Cl`, the outcome was inactive. Same read-out and setting: next, `COP(=O)(OC)O/C(C)=C/C(=O)N(C)C`: “inactive”; `CCOc1nc(F)cc2nc(S(=O)(=O)Nc3c(Cl)cccc3Cl)nn12`: “inactive”.

For the compound `CCOP(=O)(OCC)Oc1nc(Cl)c(Cl)cc1Cl`, the outcome was inactive. Still for that read-out and setting: the same measure for `CCOC(=O)C(C)OC(=O)c1cc(Oc2ccc(C(F)(F)F)cc2Cl)ccc1[N+](=O)[O-]` (stereo not given): “inactive”; for `CC(C)(C)C(=O)C(Oc1ccc(Cl)cc1)n1cncn1` (stereo not given): “inactive”; for `Clc1nc(Cl)nc(Nc2ccccc2Cl)n1`: “inactive”.

In the case of `COC(=O)NS(=O)(=O)c1ccc(N)cc1`, the result was inactive. `COP(=S)(OC)SCn1nnc2ccccc2c1=O`: the outcome was inactive. On to `OC(c1ccc(Cl)cc1)(c1ccc(Cl)cc1)C(Cl)(Cl)Cl`, for which the AC50 (in general, the midpoint of the concentration-response curve, whichever way the signal moves) is 31.2 µM (active). In the case of `Cc1cc(C)nc(Nc2ccccc2)n1`, the outcome was inactive. With `CO/N=C(/C1=NOCCO1)c1ccccc1Oc1ncnc(Oc2ccccc2Cl)c1F`, the result was inactive. `Cc1ccc(N=CN(C)C=Nc2ccc(C)cc2C)c(C)c1`: the concentration at half-maximal activity (AC50) is 34.1 µM (active). As to `Cc1c(COC(=O)[C@@H]2[C@H](/C=C(\Cl)C(F)(F)F)C2(C)C)cccc1-c1ccccc1`, the result was inactive.

On to `CCN(CC)C(=O)C(C)Oc1cccc2ccccc12` (stereo not given), for which the result was inactive. On the same count and under the same terms, the same measure for `CCCCC(C#N)(Cn1cncn1)c1ccc(Cl)cc1` (stereo not given): “inactive”; for `COCC(=O)N(c1c(C)cccc1C)C(C)C(=O)OC` (stereo not given): “inactive”. Consider `CCNP(=S)(OC)O/C(C)=C/C(=O)OC(C)C` (stereo not given), for which the outcome was inactive. On the same count and under the same terms, next, `COc1ccc(-c2ccccc2)cc1NNC(=O)OC(C)C`: “inactive”. On the same count and under the same terms, next, `Clc1cccc(C(Cl)(Cl)Cl)n1`: “inactive”; `CC(C)N1C(=O)N(c2ccccc2)CSC1=NC(C)(C)C`: “inactive”; `CCOc1nc(C(Cl)(Cl)Cl)ns1`: “inactive”.

For `CSC(=O)c1c(C(F)F)nc(C(F)(F)F)c(C(=O)SC)c1CC(C)C`, the result was inactive. Turning to `CNC(=O)N(C)c1nnc(C(C)(C)C)s1`, the outcome was inactive. Same read-out and setting: the same measure for `CCSC(=O)N1CCCCCC1`: “inactive”; for `CCOc1cc(C(C)(C)C)ccc1C1COC(c2c(F)cccc2F)=N1` (stereo not given): “inactive”. For `CS(=O)(=O)c1ccc(C(=O)C2C(=O)CCCC2=O)c([N+](=O)[O-])c1`, the result was inactive.
